In PubChem BioAssay (NCI):
This is part of a sample that, as a whole, favours compounds with a hit. Of some 79,000 tested, about 15% had one in any assay. Calls of active or inactive are those of the source. Cut-off read from the data, not from the text of the source: active = growth inhibition above about 70%; inactive = the rest.

Legend:
[1] = NCI Yeast Anticancer Drug Screen. Data for the rad50 strain (AID 155);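 note: 0% = growth of vehicle-only cultures of the same strain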; settings: S. cerevisiae rad50 strain growth inhibition, stronger effect = higher value
Method in brief: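 Relative growth inhibition (compound vs vehicle) was measured in yeast with a defined repair-gene alteration.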

[2] = NCI Yeast Anticancer Drug Screen. Data for the mec2-1 strain (AID 157); settings: S. cerevisiae mec2-1 strain, stronger effect = higher value
Method in brief: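 Cells of the genetically defined mec2-1 yeast strain are incubated with test compound. Inhibition of growth is calculated against vehicle-treated controls.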

[3] = NCI Yeast Anticancer Drug Screen. Data for the sgs1 mgt1 strain (AID 161);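 note: 0% = growth of cultures given vehicle only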; settings: S. cerevisiae sgs1 mgt1 strain, stronger effect = higher value
Method in brief: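 Inhibition of yeast growth, normalised to vehicle-treated controls, is reported for a strain bearing genetic alterations in DNA damage repair.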

[4] = NCI Yeast Anticancer Drug Screen. Data for the cln2 rad14 strain (AID 165);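 note: 0% = growth equal to vehicle treated cultures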; settings: S. cerevisiae cln2 rad14 strain, stronger effect = higher value
Method in brief: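 The screen exposed genetically defined yeast (cln2 rad14) to test compounds and scored growth inhibition relative to vehicle-treated controls.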

[5] = NCI Yeast Anticancer Drug Screen. Data for the bub3 strain (AID 167); settings: S. cerevisiae bub3 mutant strain, stronger effect = higher value
Method in brief: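 Screening used yeast with an engineered genetic alteration affecting cell cycle control. Compound-exposed cultures were compared with vehicle cultures, and reduced growth was taken as inhibition.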

[6] = NCI Yeast Anticancer Drug Screen. Data for the mlh1 rad18 strain (AID 175); settings: S. cerevisiae mlh1 rad18 strain growth inhibition, stronger effect = higher value
Method in brief: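 Compound-treated yeast growth, normalised to vehicle controls. Strain bears defined DNA repair mutations.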

[7] = at 5.0 µM (retest, dose inferred, filed as 0.5)
[8] = at 50.0 µM (retest, dose inferred, filed as 5.0)

Measured: growth inhibition

c1ccc2c(c1)OCC(CNCCNCC1COc3ccccc3O1)O2 (configuration not stated)
active: [1]; at 50.0 µM 72% | [2]; [8] 79% | [3]; [7] 70% | [3]; [8] 86% | [3]; at 50.0 µM 87.5% | [4]; at 50.0 µM 87% | [6]; [7] 75% | [6]; [8] 74%
inactive: [1]; [7] 51% | [1]; [8] 69% | [2]; [7] 69% | [2]; at 50.0 µM 57.9% | [4]; [7] 45% | [4]; [8] 63% | [5]; [7] 43% | [5]; [8] 55% | [5]; at 50.0 µM 58.3% | [6]; at 50.0 µM 67.2%

N#CNc1nc(N)c(-c2ccc(Cl)cc2)c(C(=O)Nc2ccc(Cl)c(Cl)c2)n1
inactive: [1]; [7] -1% | [1]; [8] 1% | [1]; at 50.0 µM -5.15% | [2]; [7] -3% | [2]; [8] -2% | [2]; at 50.0 µM 14% | [3]; [7] -2% | [3]; [8] 4% | [3]; at 50.0 µM -8% | [4]; [7] -4% | [4]; [8] 1% | [4]; at 50.0 µM -6.6% | [5]; [7] -2% | [5]; [8] 1% | [5]; at 50.0 µM 4.2% | [6]; [7] -1% | [6]; [8] -2% | [6]; at 50.0 µM -22.4%

CCOC(=O)C(=C=Cc1cccs1)C(=O)c1ccccc1
active: [1]; [8] 84% | [1]; at 50.0 µM 87% | [2]; [8] 95% | [2]; at 50.0 µM 90.5% | [3]; [8] 92% | [3]; at 50.0 µM 90.8% | [4]; [8] 91% | [4]; at 50.0 µM 90.7% | [5]; [8] 97% | [5]; at 50.0 µM 89.8% | [6]; [8] 94% | [6]; at 50.0 µM 83.9%
inactive: [1]; [7] 16% | [2]; [7] -14% | [3]; [7] 3% | [4]; [7] -10% | [5]; [7] -13% | [6]; [7] -10%

CC1Cc2ccc3c(c2C(c2ccc4c(c2)OCO4)C1C)OCO3 (configuration not stated)
inactive: [1]; [7] -4% | [1]; [8] -16% | [1]; at 50.0 µM -3.7% | [2]; [7] 3% | [2]; [8] -19% | [2]; at 50.0 µM -15.1% | [3]; [7] 1% | [3]; [8] 14% | [3]; at 50.0 µM -5.1% | [4]; [7] -23% | [4]; [8] -14% | [4]; at 50.0 µM -4.7% | [5]; [7] -5% | [5]; [8] -3% | [5]; at 50.0 µM -3.35% | [6]; [7] -11% | [6]; [8] 26% | [6]; at 50.0 µM 8.9%
